Data: PubChem BioAssay (NCI)
Compounds without any hit were thinned out: in the full panel of roughly 79,000, 15% have a hit. Active and inactive are the calls of the source. Rule as the data show it: active = growth inhibition above about 70%; inactive = the rest.

Assays:
[1] = NCI Yeast Anticancer Drug Screen. Data for the rad52 strain (AID 147);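 also: 0% = growth of vehicle-treated control cultures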; conditions: S. cerevisiae rad52 mutant growth inhibition, active compounds read high
Outline: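 Read-out: growth inhibition versus vehicle-treated controls. Cells were a DNA repair-deficient yeast strain treated with compounds.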

[2] = NCI Yeast Anticancer Drug Screen. Data for the wt1 strain (AID 149);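 also: 0% = growth of vehicle-treated wt1 cultures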; conditions: S. cerevisiae wt1 strain (SPY 50644) growth inhibition, active compounds read high
Outline: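 Readout: yeast growth inhibition, normalised to vehicle controls, in the wt1 strain exposed to test compounds.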

[3] = NCI Yeast Anticancer Drug Screen. Data for the rad50EPP+ strain (AID 151);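 also: 0% = growth of vehicle-treated control cultures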; conditions: S. cerevisiae rad50 mutant strain, active compounds read high
Outline: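 Growth inhibition read against vehicle controls in rad50EPP+ yeast, a strain altered in DNA damage repair, after compound exposure.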

[4] = NCI Yeast Anticancer Drug Screen. Data for the mgt1 strain (AID 153); conditions: S. cerevisiae mgt1 mutant growth inhibition, active compounds read high
Outline: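 mgt1 yeast grown with test compound; read-out is growth inhibition versus vehicle-treated cultures.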

[5] = NCI Yeast Anticancer Drug Screen. Data for the rad50 strain (AID 155);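 also: 0% = growth of vehicle-only cultures of the same strain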; conditions: S. cerevisiae rad50 strain growth inhibition, active compounds read high
Outline: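 Compounds were tested on a yeast strain with an engineered DNA damage repair alteration; the reported value is growth inhibition normalised to vehicle treatment.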

[6] = NCI Yeast Anticancer Drug Screen. Data for the mec2-1 strain (AID 157); conditions: S. cerevisiae mec2-1 strain, active compounds read high
Outline: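 Yeast mec2-1 mutant treated with compound. Readout: growth inhibition vs vehicle controls.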

[7] = NCI Yeast Anticancer Drug Screen. Data for the rad14 strain (AID 159);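 also: 0% = growth of vehicle-treated control cultures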; conditions: S. cerevisiae rad14 strain growth inhibition, active compounds read high
Outline: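 Compound-treated yeast with a defined DNA-repair lesion; growth inhibition normalised to vehicle-treated cultures.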

[8] = NCI Yeast Anticancer Drug Screen. Data for the sgs1 mgt1 strain (AID 161);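 also: 0% = growth of cultures given vehicle only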; conditions: S. cerevisiae sgs1 mgt1 strain, active compounds read high
Outline: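 Genetically altered yeast, compound exposure, growth inhibition relative to vehicle.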

[9] = NCI Yeast Anticancer Drug Screen. Data for the CLN2oe strain (AID 163);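 also: 0% = growth of vehicle-only control cultures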; conditions: S. cerevisiae CLN2oe strain, active compounds read high
Outline: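 Read-out: yeast growth inhibition, expressed relative to vehicle-only controls. The strain bears an engineered cell-cycle alteration.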

[10] = NCI Yeast Anticancer Drug Screen. Data for the cln2 rad14 strain (AID 165);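 also: 0% = growth equal to vehicle treated cultures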; conditions: S. cerevisiae cln2 rad14 strain, active compounds read high
Outline: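 cln2 rad14 yeast strain; compound exposure; growth inhibition read vs vehicle controls.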

[11] = NCI Yeast Anticancer Drug Screen. Data for the bub3 strain (AID 167); conditions: S. cerevisiae bub3 mutant strain, active compounds read high
Outline: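 Growth of a checkpoint-deficient yeast mutant is measured after compound exposure. Values represent inhibition relative to vehicle.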

[12] = NCI Yeast Anticancer Drug Screen. Data for the wt2 strain (AID 169);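 also: 0% = growth of vehicle-treated yeast cultures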; conditions: S. cerevisiae wt2 strain growth inhibition, active compounds read high
Outline: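 Read-out: growth inhibition versus vehicle-treated control cultures after compound exposure of the yeast strain.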

[13] = NCI Yeast Anticancer Drug Screen. Data for the mlh1 strain (AID 171);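 also: 0% = growth of vehicle-treated control cultures of the same strain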; conditions: S. cerevisiae mlh1 strain growth inhibition, active compounds read high
Outline: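 Read-out: growth inhibition versus vehicle controls. Strain: engineered yeast with a defined DNA repair or cell cycle defect, compound-treated.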

[14] = NCI Yeast Anticancer Drug Screen. Data for the sgs1 strain (AID 173);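 also: 0% = growth of vehicle-only control cultures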; conditions: S. cerevisiae sgs1 mutant, active compounds read high
Outline: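 Read-out: yeast growth inhibition relative to vehicle controls, following compound exposure of a strain with a defined DNA repair/cell cycle alteration.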

[15] = NCI Yeast Anticancer Drug Screen. Data for the mlh1 rad18 strain (AID 175); conditions: S. cerevisiae mlh1 rad18 strain growth inhibition, active compounds read high
Outline: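 Yeast w/ defined DNA-repair lesions; compound exposure; growth vs vehicle controls → % inhibition.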

[16] = NCI Yeast Anticancer Drug Screen. Data for the rad18 strain (AID 177); conditions: S. cerevisiae rad18 mutant growth inhibition, active compounds read high
Outline: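 Readout: growth inhibition vs vehicle controls. Cells: genetically altered yeast strain, DNA repair defect.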

[17] = at 5.0 µM (retest, dose inferred, filed as 0.5)
[18] = at 50.0 µM (retest, dose inferred, filed as 5.0)

Measured: growth inhibition

O=C(Cc1ccccc1)NN1C(=O)C(Cl)C1c1cc(Br)cc(Br)c1O (stereo unspecified)
inactive: [1]; at 1.2 µM 4% | [1]; at 3.7 µM 33% | [2]; at 1.2 µM -9% | [2]; at 3.7 µM -5% | [3]; at 1.2 µM -6% | [3]; at 3.7 µM 1% | [3]; at 11.0 µM 29% | [3]; at 33.0 µM 56% | [3]; at 100.0 µM 59% | [4]; at 1.2 µM -5% | [4]; at 3.7 µM 14% | [5]; at 1.2 µM 2% | [5]; at 3.7 µM 20% | [5]; [17] 13% | [6]; at 1.2 µM -3% | [6]; at 3.7 µM 19% | [6]; [17] 56% | [7]; at 1.2 µM -3% | [7]; at 3.7 µM -3% | [8]; [17] 61% | [9]; at 1.2 µM -6% | [9]; at 3.7 µM 18% | [10]; [17] 46% | [11]; at 1.2 µM -8% | [11]; at 3.7 µM 12% | [12]; at 1.2 µM -5% | [12]; at 3.7 µM 10% | [13]; at 1.2 µM -3% | [13]; at 3.7 µM 8% | [14]; at 1.2 µM 4% | [14]; at 3.7 µM 30% | [15]; [17] 47% | [16]; at 1.2 µM 5% | [16]; at 3.7 µM 27%
active: [1]; at 11.0 µM 92% | [1]; at 33.0 µM 93% | [1]; at 100.0 µM 88% | [2]; at 11.0 µM 73% | [2]; at 33.0 µM 94% | [2]; at 100.0 µM 89% | [4]; at 11.0 µM 94% | [4]; at 33.0 µM 95% | [4]; at 100.0 µM 91% | [5]; at 11.0 µM 81% | [5]; at 33.0 µM 91% | [5]; [18] 94% | [5]; at 50.0 µM 97% | [5]; at 100.0 µM 84% | [6]; at 11.0 µM 95% | [6]; at 33.0 µM 95% | [6]; [18] 94% | [6]; at 50.0 µM 97.3% | [6]; at 100.0 µM 92% | [7]; at 11.0 µM 85% | [7]; at 33.0 µM 93% | [7]; at 100.0 µM 92% | [8]; [18] 96% | [8]; at 50.0 µM 98% | [9]; at 11.0 µM 95% | [9]; at 33.0 µM 94% | [9]; at 100.0 µM 86% | [10]; [18] 93% | [10]; at 50.0 µM 95.2% | [11]; [17] 98% | [11]; at 11.0 µM 94% | [11]; at 33.0 µM 96% | [11]; [18] 96% | [11]; at 50.0 µM 97% | [11]; at 100.0 µM 87% | [12]; at 11.0 µM 88% | [12]; at 33.0 µM 94% | [12]; at 100.0 µM 90% | [13]; at 11.0 µM 90% | [13]; at 33.0 µM 95% | [13]; at 100.0 µM 92% | [14]; at 11.0 µM 92% | [14]; at 33.0 µM 93% | [14]; at 100.0 µM 88% | [15]; [18] 94% | [15]; at 50.0 µM 97.2% | [16]; at 11.0 µM 88% | [16]; at 33.0 µM 91% | [16]; at 100.0 µM 84%

CS(=O)(=O)O.[Ag]
active: [1]; at 1.2 µM 72% | [1]; at 3.7 µM 99% | [1]; at 11.0 µM 99% | [1]; at 33.0 µM 99% | [1]; at 100.0 µM 98% | [2]; at 1.2 µM 77% | [2]; at 3.7 µM 99% | [2]; at 11.0 µM 99% | [2]; at 33.0 µM 99% | [2]; at 100.0 µM 98% | [3]; at 1.2 µM 92% | [3]; at 3.7 µM 99% | [3]; at 11.0 µM 100% | [3]; at 33.0 µM 99% | [3]; at 100.0 µM 98% | [4]; at 3.7 µM 99% | [4]; at 11.0 µM 99% | [4]; at 33.0 µM 99% | [4]; at 100.0 µM 98% | [5]; at 1.2 µM 71% | [5]; at 3.7 µM 99% | [5]; [17] 100% | [5]; at 11.0 µM 99% | [5]; at 33.0 µM 99% | [5]; [18] 100% | [5]; at 50.0 µM 91.5% | [5]; at 100.0 µM 98% | [6]; at 3.7 µM 99% | [6]; [17] 100% | [6]; at 11.0 µM 100% | [6]; at 33.0 µM 99% | [6]; [18] 98% | [6]; at 50.0 µM 92.5% | [6]; at 100.0 µM 98% | [7]; at 3.7 µM 99% | [7]; at 11.0 µM 98% | [7]; at 33.0 µM 98% | [7]; at 100.0 µM 97% | [8]; [18] 99% | [8]; at 50.0 µM 93.5% | [9]; at 3.7 µM 99% | [9]; at 11.0 µM 98% | [9]; at 33.0 µM 99% | [9]; at 100.0 µM 98% | [10]; [18] 98% | [10]; at 50.0 µM 92.2% | [11]; at 1.2 µM 80% | [11]; at 3.7 µM 98% | [11]; at 11.0 µM 99% | [11]; at 33.0 µM 96% | [11]; [18] 98% | [11]; at 50.0 µM 92% | [11]; at 100.0 µM 97% | [12]; at 3.7 µM 99% | [12]; at 11.0 µM 98% | [12]; at 33.0 µM 99% | [12]; at 100.0 µM 98% | [13]; at 1.2 µM 89% | [13]; at 3.7 µM 100% | [13]; at 11.0 µM 99% | [13]; at 33.0 µM 99% | [13]; at 100.0 µM 98% | [14]; at 1.2 µM 89% | [14]; at 3.7 µM 100% | [14]; at 11.0 µM 100% | [14]; at 33.0 µM 100% | [14]; at 100.0 µM 98% | [15]; [17] 100% | [15]; [18] 100% | [16]; at 1.2 µM 76% | [16]; at 3.7 µM 100% | [16]; at 11.0 µM 99% | [16]; at 33.0 µM 99% | [16]; at 100.0 µM 98%
inactive: [4]; at 1.2 µM 65% | [6]; at 1.2 µM 67% | [7]; at 1.2 µM 59% | [8]; [17] -25% | [9]; at 1.2 µM 62% | [10]; [17] 55% | [11]; [17] 4% | [12]; at 1.2 µM 27% | [15]; at 50.0 µM 43.8%
